Assay results: PubChem BioAssay (NCATS)
Inconclusive results are not listed. Activity calls are given as the source filed them. Calls follow the shape of the dose curve; as a rule, active = well fitted curve in the direction sought with a large enough effect; inconclusive = small, poorly fitted or top-dose-only effect, or another doubt; inactive = no such curve, though single readings can be large; an effect the other way counts as inactive or inconclusive.

Key:
[1] = biological target: Voltage-gated inwardly rectifying potassium channel KCNH2 (Homo sapiens) (UniProt Q12809); assay: qHTS Assay for Small Molecule Inhibitors of the Human hERG Channel Activity (AID 588834);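 also: lower thallium flux fluorescence means stronger hERG block; nearly all actives have a fitted effect of over 50% in size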; also: potency is read from the fitted curve at half-maximal effect
How it was run: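 hERG block measured as reduced thallium-dye (FluxOR) fluorescence after stimulation buffer addition, read over 2 min. Cells were hERG-BacMam-transduced U2OS exposed to compound ~10 min […]; concentration-response fitted with Hill equation for AC50.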

[2] = biological target: Glutaminase kidney isoform, mitochondrial (Homo sapiens) (UniProt O94925); assay: qHTS for Inhibitors of Glutaminase (GLS): LOPAC Validation (AID 624146); also: nearly all actives have a fitted effect of over 60% in size; also: potency is read from the fitted curve at half-maximal effect
How it was run: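 hKGA; 45 mM KH2PO4 pH 8.2 + 0.02% Tween-20; cpd via pin tool; 1 mM Gln soln; GluOx/HRP/Amplex Red; RT 30 min; fluor. t0 & final.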

[3] = qHTS of Trypanosoma Brucei Inhibitors: LOPAC Validation (AID 624147)
How it was run: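 T. brucei PYK with substrate was exposed to pin-transferred compounds across a concentration series, then started with 130 uM ADP (final). After 45 min at room temperature, Kinase-Glo Plus luminescence was read, normalized and curve-fitted.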

[4] = biological target: Glucagon-like peptide 1 receptor (Homo sapiens) (UniProt P43220); assay: qHTS of GLP-1 Receptor Agonists: LOPAC Validation (AID 624148);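 also: higher luminescence signal means agonism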
How it was run: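 HEK293 cells stably co-expressing a cAMP-responsive luciferase reporter and a hypersensitive GLP-1R were plated 12 h at 37 °C and exposed to compounds for 4-6 hr at 37 °C, 5% CO2. Luminescence was read 12 min after adding detection reagent.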

[5] = qHTS of Nrf2 Activators: LOPAC Validation (AID 624149)
How it was run: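 Following overnight seeding in 5% FBS OPTI-MEM, AREc32_Fluc cells receive compounds for a 24 hr incubation at 37 deg C with 5% CO2. Steady-Glo is added, and after 30 min at RT luminescence is recorded.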

[6] = HTS Assay for Allosteric Antagonists of the Human D2 Dopamine Receptor: Hit Validation in HTRF (AID 624455);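 also: stable D1 dopamine receptor cell line scored for blocking the D1 response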
How it was run: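 Validation of hits used D1 receptor stably expressed in cells with HTRF detection of response inhibition; origin screen measured calcium flux following EC80 dopamine in a force-coupled, inducible Hek293 Trex D2 cell line.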

Measured: Potency

Glutaminase kidney isoform, mitochondrial (Homo sapiens), sequence (O94925 whole entry, looked up, canonical isoform): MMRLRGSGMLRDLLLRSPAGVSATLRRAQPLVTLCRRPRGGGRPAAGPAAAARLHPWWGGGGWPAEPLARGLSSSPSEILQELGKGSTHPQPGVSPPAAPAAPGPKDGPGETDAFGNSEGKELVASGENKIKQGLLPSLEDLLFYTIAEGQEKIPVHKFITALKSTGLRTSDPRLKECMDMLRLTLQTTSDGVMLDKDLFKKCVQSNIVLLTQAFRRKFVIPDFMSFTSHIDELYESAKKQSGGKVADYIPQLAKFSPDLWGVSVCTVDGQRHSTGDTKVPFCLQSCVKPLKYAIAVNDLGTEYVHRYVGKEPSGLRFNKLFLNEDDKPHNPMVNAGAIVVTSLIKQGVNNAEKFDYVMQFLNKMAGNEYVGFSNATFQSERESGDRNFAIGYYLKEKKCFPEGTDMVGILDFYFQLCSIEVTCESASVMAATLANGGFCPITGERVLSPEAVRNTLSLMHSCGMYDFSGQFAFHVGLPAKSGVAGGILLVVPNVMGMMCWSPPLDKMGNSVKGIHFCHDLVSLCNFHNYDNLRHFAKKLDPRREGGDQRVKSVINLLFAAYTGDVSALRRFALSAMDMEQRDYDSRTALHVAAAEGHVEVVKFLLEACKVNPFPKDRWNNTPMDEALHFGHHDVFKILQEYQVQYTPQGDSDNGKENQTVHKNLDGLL
Glucagon-like peptide 1 receptor (Homo sapiens), sequence (P43220 whole entry, looked up): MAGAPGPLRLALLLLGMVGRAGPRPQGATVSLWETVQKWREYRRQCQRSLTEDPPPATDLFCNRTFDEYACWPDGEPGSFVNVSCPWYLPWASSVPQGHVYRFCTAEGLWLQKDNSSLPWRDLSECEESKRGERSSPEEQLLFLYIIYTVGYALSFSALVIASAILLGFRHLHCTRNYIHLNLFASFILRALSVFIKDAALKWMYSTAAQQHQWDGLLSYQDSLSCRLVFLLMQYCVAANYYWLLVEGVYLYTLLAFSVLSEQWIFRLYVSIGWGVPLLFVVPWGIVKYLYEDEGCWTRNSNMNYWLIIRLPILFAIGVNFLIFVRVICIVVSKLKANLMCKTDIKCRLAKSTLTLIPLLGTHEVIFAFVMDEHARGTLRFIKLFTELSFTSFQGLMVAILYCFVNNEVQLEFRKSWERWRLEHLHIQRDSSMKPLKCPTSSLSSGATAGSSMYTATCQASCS
Voltage-gated inwardly rectifying potassium channel KCNH2 (Homo sapiens), sequence (Q12809 whole entry, looked up): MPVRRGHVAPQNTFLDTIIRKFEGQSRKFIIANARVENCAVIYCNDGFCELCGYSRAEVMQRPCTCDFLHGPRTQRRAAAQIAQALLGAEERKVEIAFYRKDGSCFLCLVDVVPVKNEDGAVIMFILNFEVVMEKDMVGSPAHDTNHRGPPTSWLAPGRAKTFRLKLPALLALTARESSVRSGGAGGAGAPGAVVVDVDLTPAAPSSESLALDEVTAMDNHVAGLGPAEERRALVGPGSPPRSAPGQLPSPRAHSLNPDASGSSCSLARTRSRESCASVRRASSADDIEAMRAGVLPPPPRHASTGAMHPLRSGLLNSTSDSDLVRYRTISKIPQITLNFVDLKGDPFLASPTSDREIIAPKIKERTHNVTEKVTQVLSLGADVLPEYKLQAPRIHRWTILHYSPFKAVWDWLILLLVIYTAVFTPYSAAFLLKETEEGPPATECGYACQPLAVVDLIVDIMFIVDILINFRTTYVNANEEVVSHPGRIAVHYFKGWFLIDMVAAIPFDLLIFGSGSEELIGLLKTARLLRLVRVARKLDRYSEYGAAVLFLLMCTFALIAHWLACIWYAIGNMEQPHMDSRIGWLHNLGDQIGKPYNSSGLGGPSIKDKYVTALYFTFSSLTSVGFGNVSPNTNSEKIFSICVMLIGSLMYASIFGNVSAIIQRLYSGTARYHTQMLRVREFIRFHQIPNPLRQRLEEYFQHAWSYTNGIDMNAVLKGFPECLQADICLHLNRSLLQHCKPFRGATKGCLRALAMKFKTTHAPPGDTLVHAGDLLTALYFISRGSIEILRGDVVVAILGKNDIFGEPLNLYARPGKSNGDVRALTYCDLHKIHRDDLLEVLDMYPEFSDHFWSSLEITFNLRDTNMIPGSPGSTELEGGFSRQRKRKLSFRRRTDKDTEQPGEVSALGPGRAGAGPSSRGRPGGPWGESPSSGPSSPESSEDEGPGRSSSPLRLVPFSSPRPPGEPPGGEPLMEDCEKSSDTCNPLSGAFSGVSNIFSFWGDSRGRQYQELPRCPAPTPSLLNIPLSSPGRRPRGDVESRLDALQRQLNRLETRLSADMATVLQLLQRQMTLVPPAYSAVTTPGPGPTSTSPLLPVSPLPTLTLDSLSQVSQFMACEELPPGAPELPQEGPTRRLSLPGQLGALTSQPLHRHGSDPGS

O=C(O)c1ccccc1Nc1ccccc1
inactive: all assays above

C[C@@]1(C2CCCC2)Cc2cc(OCC(=O)O)c(Cl)c(Cl)c2C1=O
inactive: all assays above

CN[C@H](CC(=O)O)C(=O)O
inactive: all assays above

Nc1ncnc2c1ncn2C1CCCO1 (stereo not drawn)
inactive: all assays above

N=C(N)c1ccc(N)cc1
inactive: all assays above

O=C(O)C1CCCNC1 (stereo not drawn)
inactive: all assays above

O=c1cc(O)cc(/C=C/c2ccc(O)c(O)c2)o1
active: [2] 1.12 µM
inactive: all other assays above

CCCn1c(=O)c2[nH]c(C3CCCC3)nc2n(CCC)c1=O
inactive: all assays above

COc1ccc(NC(=O)c2ccc(-c3ccc(-c4noc(C)n4)cc3C)cc2)cc1N1CCN(C)CC1
active: [1] 3.55 µM
inactive: all other assays above

COc1ccccc1N1CCN(CCCNc2c(C)c(=O)n(C)c(=O)n2C)CC1
inactive: all assays above

CN1CCN(c2nc3cc(C(F)(F)F)ccc3n3cccc23)CC1
active: [1] 3.98 µM
inactive: all other assays above

C=C(C)C1CC=C(C(=O)O)CC1 (stereo not drawn)
inactive: all assays above

C=CCn1c(=O)c2c(nc(-c3ccc(S(=O)(=O)O)cc3)n2C)n(C)c1=O
inactive: all assays above

CNc1ncnc2c1ncn2[C@H]1C[C@H](OP(=O)(O)O)[C@@H](COP(=O)(O)O)O1
inactive: all assays above

COC1(C2=NCCN2)COc2ccccc2O1 (stereo not drawn)
inactive: all assays above

O=c1[nH]c2cc(Cl)ccc2c(O)c1-c1ccc(Oc2ccccc2)cc1
inactive: all assays above

COc1ccc2c(c1)CCC1C2CC[C@@]2(C)C1CC[C@@H]2NCCCCCCN1C(=O)C=CC1=O (stereo partly drawn)
inactive: all assays above

CCCCCCC/C=C\CCCCCCCCC(=O)O
inactive: all assays above

CCCC(=O)NCCc1c2n(c3ccc(OC)cc13)CCCc1ccccc1-2
inactive: all assays above

NCCCCN
inactive: all assays above

CCCC[C@@]1(C2CCCC2)Cc2cc(OCC(=O)O)c(Cl)c(Cl)c2C1=O
inactive: all assays above

Nn1nnc2ccccc21
inactive: all assays above

CC1CNCCN1S(=O)(=O)c1cccc2cnccc12 (stereo not drawn)
inactive: all assays above

NCCCCN=C(N)N
inactive: all assays above

Cc1nc(N=Nc2cc(S(=O)(=O)O)c3cc([N+](=O)[O-])cc(S(=O)(=O)O)c3c2)c(COP(=O)(O)O)c(C=O)c1O
inactive: all assays above

N=C(N)SCCN
inactive: all assays above

O=C(O)C1CCNCC1
inactive: all assays above

Cc1nc(N=Nc2ccc(C(=O)O)cc2)c(COP(=O)(O)O)c(C=O)c1O
inactive: all assays above
